Results filed as inconclusive are left out. Activity calls are given as the source filed them. The calls were made as follows: active = hit-call score of the fitted dose curve at least 0.9, where 1 is the maximum; inconclusive = response in the unintended direction; inactive = score below 0.9.
Tested on: rat Monoamine Oxidase, MAO-A, Central (MAOAC), gene 29253
Experiment: NVS_ENZ_rMAOAC: NovaScreen (NVS) Enzymatic Assay for rat Monoamine Oxidase, MAO-A, Central (MAOAC) (AID 2283243);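 also: potency refers to inhibition seen as signal drop below DMSO baseline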
In short: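 Steps: rat brain protein extract dosed with test chemical (25 uM, duplicate, primary); incubated 1.5 h; radiolabelled product separated from substrate and counted. Signal loss versus DMSO scored as inhibition.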

Question: `N=C(N)c1ccc(OCCCCCOc2ccc(C(=N)N)cc2)cc1` was tested. Which AC50 did it give?
Answer: Its AC50 is 0.203 µM (active).

Question: For `Clc1cc(Cl)c2c(c1)N=C1CCCCCN1C2`, which AC50 is on record?
Answer: Its AC50 is 8.08 µM (active).

Question: For `CCOC(=O)O[C@H](C)OC(=O)c1ccc2c(c1)cc(C(=O)NC1CCN(C(C)C)CC1)n2Cc1cc(-c2ccc(Cl)s2)on1`, which AC50 is on record?
Answer: The AC50 was 23.6 µM (active).

Question: With `NCc1cccc(C2CCN(C(=O)c3ccc(C#Cc4ccccc4F)o3)CC2)c1` as the compound, how does the AC50 read?
Answer: Its AC50 is 1.72 µM (active).

Question: Which AC50 does the source give for `Nc1ccc2c(c1)C(=O)c1ccccc1C2=O` here?
Answer: The AC50 was 3.68 µM (active).

Target: Norway rat Vesicular Monoamine Transporter (VMAT2), neurotransmitter transporter, Slc18a2 (gene 25549) (UniProt Q01827)
Experiment: NVS_TR_rVMAT2: NovaScreen (NVS) Transporter Assay for Norway rat Vesicular Monoamine Transporter (VMAT2), neurotransmitter transporter (AID 2283376);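 also: actives lower the bound radioligand signal below the DMSO level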
In short: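 Radioligand displacement binding on rat forebrain tissue preparation, filter-based scintillation read-out 1 hour after dosing. Primary screen in duplicate at 25 uM, then concentration series for actives; loss of signal versus DMSO.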

Sequence of Norway rat Vesicular Monoamine Transporter (VMAT2), neurotransmitter transporter, Slc18a2 (gene 25549) (Q01827 whole entry, looked up): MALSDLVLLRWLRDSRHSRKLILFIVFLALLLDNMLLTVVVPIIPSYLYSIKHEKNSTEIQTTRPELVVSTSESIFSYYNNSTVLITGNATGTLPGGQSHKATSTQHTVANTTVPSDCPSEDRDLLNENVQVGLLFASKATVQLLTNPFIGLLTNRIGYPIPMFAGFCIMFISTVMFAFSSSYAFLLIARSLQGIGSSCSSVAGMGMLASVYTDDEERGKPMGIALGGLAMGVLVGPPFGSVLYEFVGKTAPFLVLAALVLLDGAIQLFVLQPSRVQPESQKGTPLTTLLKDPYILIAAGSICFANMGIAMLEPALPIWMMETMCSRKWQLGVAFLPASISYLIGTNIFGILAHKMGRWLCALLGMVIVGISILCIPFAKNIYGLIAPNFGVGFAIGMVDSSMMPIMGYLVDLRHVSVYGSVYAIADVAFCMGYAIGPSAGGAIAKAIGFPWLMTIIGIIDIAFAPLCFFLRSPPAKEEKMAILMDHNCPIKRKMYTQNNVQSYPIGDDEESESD

Question: How did the outcome turn out when `O=C(OC[C@H]1O[C@@H](OC(=O)c2cc(O)c(O)c(OC(=O)c3cc(O)c(O)c(O)c3)c2)[C@H](OC(=O)c2cc(O)c(O)c(OC(=O)c3cc(O)c(O)c(O)c3)c2)[C@@H](OC(=O)c2cc(O)c(O)c(OC(=O)c3cc(O)c(O)c(O)c3)c2)[C@@H]1OC(=O)c1cc(O)c(O)c(OC(=O)c2cc(O)c(O)c(O)c2)c1)c1cc(O)c(O)c(OC(=O)c2cc(O)c(O)c(O)c2)c1` was run?
Answer: The outcome was “inactive”.

Question: How did the AC50 turn out when `N=C(N)c1ccc(OCCCCCOc2ccc(C(=N)N)cc2)cc1` was run?
Answer: The AC50 was 5.98 µM (active).

Question: With `O=C(c1ccc(OCCN2CCCCC2)cc1)c1c(-c2ccc(O)cc2)sc2cc(O)ccc12` as the compound, how does the AC50 read?
Answer: The AC50 was 0.563 µM (active).

Question: For `COc1ccc(-n2nc(C(F)F)cc2-c2ccc(S(C)=O)cc2)cc1` (centres undefined), which AC50 is on record?
Answer: The AC50 was 4.96 µM (active).

Question: For `CS(=O)(=O)c1ccc([C@@H](CC2CCCC2)C(=O)Nc2cnccn2)cc1Cl`, which AC50 is on record?
Answer: The AC50 was 7.12 µM (active).

Question: For `CCOC(=O)O[C@H](C)OC(=O)c1ccc2c(c1)cc(C(=O)NC1CCN(C(C)C)CC1)n2Cc1cc(-c2ccc(Cl)s2)on1`, which AC50 is on record?
Answer: Its AC50 is 5.06 µM (active).

Question: Which outcome does the source give for `Nc1ccc2c(c1)C(=O)c1ccccc1C2=O` here?
Answer: Its outcome is “inactive”.

Question: How did the AC50 turn out when `O=C1c2ccccc2C(=O)N1CCc1noc(-c2ccc(CN3CCCCCC3)s2)n1` was run?
Answer: Its AC50 is 2.87 µM (active).

Question: How did the outcome turn out when `COCCOc1cc2cc(C(=O)NC3CCN(C(C)C)CC3)n(CC(=O)Nc3ccc(Cl)cn3)c2cn1` was run?
Answer: Its outcome is “inactive”.

Reference: PubChem BioAssay (EPA / NIEHS)
